The text below walks through data of PubChem BioAssay (NCATS).

Unmarked numbers belong to inactive results. Records with an inconclusive call do not appear. The source made the active and inactive calls. Unless noted, calls come from the whole dose curve; as a rule, active = well fitted curve in the direction sought with a large enough effect; inconclusive = small, poorly fitted or top-dose-only effect, or another doubt; inactive = no such curve, though single readings can be large; an effect the other way counts as inactive or inconclusive.

The nature of test [1]: qHTS Assay for Identification of Small Molecule Agonists for Hypoxia Response Element Signaling Pathway (AID 914; active = well fitted activation curve with a large enough effect in the signal ratio, with a control signal flat, not every such curve was filed as active; the % refers to the signal ratio; note: % of control where 0% means no effect). Particulars: ME-180 (cervical carcinoma) HRE-bla reporter, beta-lactamase ratio, CoCl2, 17 h; activation: stronger effect = higher value. In short, it runs like this:
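ME-180 cells carrying an HRE-driven beta-lactamase reporter were treated with compounds in a titration series plus an EC50 level of CoCl2 for 17 h at 37 degrees Celsius; CCF4 readout as the 460nm/530nm ratio gave AC50 values.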

The nature of test [2]: qHTS Assay for Identification of Small Molecule Antagonists for Thrombopoietin (TPO) Signaling Pathway (AID 918). Note: potency is the fitted concentration of half-maximal effect; nearly all actives have a fitted effect of over 60% in size. The following applies: TPO-dependent cell signaling reporter, antagonist mode. In short, it runs like this:
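Murine Ba/F3 cells expressing human TPO receptor and a Glycoprotein IIb promoter-luciferase reporter, IL-3-starved overnight, treated with compound plus TPO at EC50 (26 pM final). After 24 h at 37 C, luminescence read to detect inhibitors.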
In general terms: Quantitative high-throughput screening tests each substance at several concentrations.

Test [3] has as its target Muscarinic acetylcholine receptor M1 (Rattus norvegicus) (UniProt P08482). Briefly: qHTS Assay for Antagonists of Acetylcholine Muscarinic M1 Receptor: Kinetic Measurement of Intracellular Calcium Response (AID 943). Note: nearly all actives have a fitted effect of over 75% in size. Particulars: M1-expressing cells, kinetic intracellular calcium fluorescence; series mostly up to 35.3 µM. Summed up:
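CHO cells expressing rat M1 receptor, Fluo-4 loaded, preincubated 10 min with compound, then stimulated with EC80 carbachol (100 nM final). Kinetic calcium fluorescence over 4 min; response taken as peak over basal signal.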

Test [4] addresses Cytochrome P450 3A4 (Homo sapiens) (UniProt P08684). Briefly: qHTS Assay for Inhibitors and Substrates of Cytochrome P450 3A4 (AID 884). For activity change, negative = inhibition: % is set by controls: 0 for no effect and ±100 for the full control effect. Note: nearly all actives have a fitted effect of over 50% in size. Note: potency is the fitted concentration of half-maximal effect. The following applies: recombinant CYP3A4, Luciferin-PPXE luminescence; series mostly up to 57.1 µM. In short, it runs like this:
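20 nM human CYP3A4 with 25 uM Luciferin-PPXE (at KM) in 200 mM KPO4, preincubated 10 min with compound; NADPH regeneration started a 60 min RT reaction. Luciferin detected by luminescence, normalized to 57 uM ketoconazole as full inhibition.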

The nature of test [5]: Confirmation and Secondary Assay for Modulators of Hemoglobin Beta Chain Splicing at IVS2 654 locus (AID 910).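 Note: per-well total GFP intensity by laser scanning cytometry after 2-day treatment; % of control where 0% means no effect.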 Particulars: HeLa EGFP-654 splicing reporter, GFP fluorescence, 48 h; series mostly up to 38.3 µM. Summed up: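 HeLa cells stably carrying EGFP interrupted by mutant beta-globin IVS2-654 intron (CMV-driven) were treated with compound for 2 days at 37C; corrected splicing was scored as total peak GFP intensity per well (488 nm excitation, 500-520 nm emission).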

Test [6] in a line: Confirmation and Secondary Assay for Modulators of Hemoglobin Beta Chain Splicing at IVS2 705 locus (AID 930). Note: % of control where 0% means no effect. The following applies: HeLa EGFP-705 splicing reporter, GFP fluorescence, 48 h; series mostly up to 38.3 µM. In short, it runs like this: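 HeLa cells stably carrying EGFP interrupted by mutant beta-globin IVS2-705 intron (CMV-driven) were seeded at 500 cells/well, treated next day with compound for 2 days at 37C; corrected splicing restores EGFP, read as total peak GFP intensity per well.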

Test [7] deals with ATP-dependent 6-phosphofructokinase (Trypanosoma brucei brucei) (UniProt O15648). Description: qHTS Assay to Find Inhibitors of T. brucei phosphofructokinase: hit validation (AID 492961).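 Note: luminescence reports ADP formed as PFK phosphorylates fructose-6-phosphate with ATP; % is set by controls: 0 for no effect and ±100 for the full control effect.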 Particulars: T. brucei PFK, ADP-Glo luminescence; series mostly up to 51.4 µM. In short, it runs like this:
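PFK 1.25 nM, F6P 0.5 mM, ATP 0.1 mM, MgCl2 5 mM, 0.1 M TEA pH 8.0, Tween20 0.01%, BSA 0.1%; 45 min RT. ADP-Glo two-step detection, luminescence. qHTS titration; curve fitting with curve-class categorization.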

Test [8] in a line: qHTS profiling for inhibitors of Plasmodium falciparum proliferation (AID 504749).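 For activity, negative = inhibition: 0% = DMSO vehicle and full inhibition = artemisinin control.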 For all read-outs here: nearly all actives have a fitted effect of over 60% in size. Note: potency is the fitted concentration of half-maximal effect. Particulars: P. falciparum in erythrocytes, SYBR Green DNA, 72 h; for activity, negative = inhibition: at 28.7 µM (top of the series). Summed up: (§1)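 Parasite proliferation within erythrocytes, 72 h exposure. Endpoint: SYBR Green I fluorescence after overnight lysis at room temperature. Controls: 0.29 uM artemisinin, DMSO.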

The test system of the next test is AS120. The description is as above. The following applies: P. falciparum in erythrocytes, SYBR Green DNA, 72 h; series mostly up to 28.7 µM. In short, it runs like this:
as §1

For the next test, the system named is ATS95. Described as above. The following applies: P. falciparum in erythrocytes, SYBR Green DNA, 72 h; series mostly up to 28.7 µM. Summed up:
as §1

The subject of the next test is CP203. Described as above. Particulars: P. falciparum in erythrocytes, SYBR Green DNA, 72 h; series mostly up to 28.7 µM. In short, it runs like this: as §1
A further test concerns CP238. Described as above. Particulars: P. falciparum in erythrocytes, SYBR Green DNA, 72 h; series mostly up to 28.7 µM. In short, it runs like this:
as §1

For another test, the system named is CP252. Described as above. The following applies: P. falciparum in erythrocytes, SYBR Green DNA, 72 h; series mostly up to 28.7 µM. In short, it runs like this: as §1
In the next test the test system is CP265. The description is as above. Particulars: P. falciparum in erythrocytes, SYBR Green DNA, 72 h; series mostly up to 28.7 µM. Summed up: as §1
Another test relates to DFO2036. The test is described as above. Particulars: P. falciparum in erythrocytes, SYBR Green DNA, 72 h; series mostly up to 28.7 µM. Summed up: as §1
In a further test the test system is DIV30. The test is described as above. Particulars: P. falciparum in erythrocytes, SYBR Green DNA, 72 h; series mostly up to 28.7 µM. In short, it runs like this:
as §1

The next test deals with P94_40. The test is described as above. Particulars: P. falciparum in erythrocytes, SYBR Green DNA, 72 h; series mostly up to 28.7 µM. Summed up:
as §1

Another test relates to PAD. Described as above. Particulars: P. falciparum in erythrocytes, SYBR Green DNA, 72 h; series mostly up to 28.7 µM. In short, it runs like this:
as §1

A further test concerns PC26. The description is as above. Particulars: P. falciparum in erythrocytes, SYBR Green DNA, 72 h; series mostly up to 28.7 µM. In short, it runs like this:
as §1

Another test concerns W2. Described as above. Particulars: P. falciparum in erythrocytes, SYBR Green DNA, 72 h; series mostly up to 28.7 µM. In short, it runs like this:
as §1

Cytochrome P450 3A4 (Homo sapiens), sequence (P08684 whole entry, looked up): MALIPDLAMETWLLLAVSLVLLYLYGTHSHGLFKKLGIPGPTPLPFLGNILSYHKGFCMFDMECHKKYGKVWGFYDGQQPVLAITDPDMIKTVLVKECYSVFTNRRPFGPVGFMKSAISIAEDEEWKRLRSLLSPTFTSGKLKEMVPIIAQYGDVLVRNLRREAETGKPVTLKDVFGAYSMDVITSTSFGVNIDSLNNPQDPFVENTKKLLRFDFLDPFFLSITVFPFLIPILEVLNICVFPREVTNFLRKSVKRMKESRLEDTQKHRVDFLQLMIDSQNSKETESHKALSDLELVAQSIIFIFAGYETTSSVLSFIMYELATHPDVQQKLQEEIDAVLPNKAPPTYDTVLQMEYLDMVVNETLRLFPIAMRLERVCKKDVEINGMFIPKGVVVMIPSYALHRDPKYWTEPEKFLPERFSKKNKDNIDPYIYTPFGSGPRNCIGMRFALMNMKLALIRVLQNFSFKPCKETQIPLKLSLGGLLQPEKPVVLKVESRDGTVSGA
Muscarinic acetylcholine receptor M1 (Rattus norvegicus), sequence (P08482 whole entry, looked up): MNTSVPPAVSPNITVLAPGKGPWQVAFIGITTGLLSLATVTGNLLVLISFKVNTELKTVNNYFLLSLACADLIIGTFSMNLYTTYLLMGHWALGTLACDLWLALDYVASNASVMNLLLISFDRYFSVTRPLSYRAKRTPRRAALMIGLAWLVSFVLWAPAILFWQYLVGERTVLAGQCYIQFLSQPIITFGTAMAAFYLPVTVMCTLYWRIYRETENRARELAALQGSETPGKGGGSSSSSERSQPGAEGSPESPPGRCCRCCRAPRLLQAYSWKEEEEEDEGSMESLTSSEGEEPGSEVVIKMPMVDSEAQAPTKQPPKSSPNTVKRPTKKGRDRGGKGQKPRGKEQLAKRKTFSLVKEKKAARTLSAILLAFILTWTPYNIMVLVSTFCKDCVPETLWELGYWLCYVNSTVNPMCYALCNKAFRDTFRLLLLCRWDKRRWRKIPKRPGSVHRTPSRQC
ATP-dependent 6-phosphofructokinase (Trypanosoma brucei brucei), sequence (O15648 whole entry, looked up): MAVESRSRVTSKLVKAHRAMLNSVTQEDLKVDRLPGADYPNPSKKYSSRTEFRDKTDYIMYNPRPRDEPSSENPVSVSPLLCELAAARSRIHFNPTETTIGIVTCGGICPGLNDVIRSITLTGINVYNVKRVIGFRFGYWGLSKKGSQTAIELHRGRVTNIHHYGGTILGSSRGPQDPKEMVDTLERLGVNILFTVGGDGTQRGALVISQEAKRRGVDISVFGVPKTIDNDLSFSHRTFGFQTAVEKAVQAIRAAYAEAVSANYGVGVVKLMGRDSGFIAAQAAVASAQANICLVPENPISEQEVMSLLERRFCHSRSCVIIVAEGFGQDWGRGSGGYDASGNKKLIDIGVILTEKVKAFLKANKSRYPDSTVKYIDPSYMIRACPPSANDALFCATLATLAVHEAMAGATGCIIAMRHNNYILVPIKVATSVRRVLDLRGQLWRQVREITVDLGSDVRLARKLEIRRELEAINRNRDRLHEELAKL

As for `Nc1ncnc2c1ncn2[C@@H]1CCCO1`, in test [1], the activation was -13.1%.

As to `Oc1ccc([C@@H]2CNCc3sccc32)cc1O`, the Potency in test [2] is 12.6 µM (active).

As for `OC[C@@H]1NC[C@@H](O)[C@@H](O)[C@H]1O`, in test [3], the Potency entry was “inactive”.

Regarding `COc1cc2c(cc1OC)[C@H](c1ccccc1)CN(C)CC2`, in test [4], the Potency result is “inactive”.

In the case of `N=c1ccn2c(n1)O[C@@H]1[C@@H](O)[C@H](CO)O[C@H]12`, in [4], the Potency result was “inactive”. In addition, the compound was classed as inactive in test [5] and in [6].

With `O=[N+]([O-])c1ccc(CSc2ncnc3c2ncn3[C@@H]2O[C@@H](CO)[C@@H](O)[C@H]2O)cc1`, the Potency result in test [4] is “inactive”.

`Cc1cccc(C)c1OC[C@@H](N)C(C)C`: the activation in [1] is -2.64%.

`CNC(=O)[C@@H]1O[C@@H](n2cnc3c(NCc4ccc(N)cc4)ncnc32)[C@@H](O)[C@H]1O`: in test [3], the Potency result is “inactive”.

In the case of `N[C@H](CCCC(=O)O)C(=O)O`, in test [3], the Potency result is “inactive”.

For `Nc1ccc(CCNc2ncnc3c2ncn3[C@@H]2O[C@@H](CO)[C@H](O)[C@@H]2O)cc1`, the activation in [1] is 0.683%.

In the case of `C[C@]1(c2ccccc2)O[C@@H]2C[C@@H]3[C@@H]4CCC5=CC(=O)C=C[C@@]5(C)[C@]4(F)[C@H](O)C[C@]3(C)[C@@]2(C(=O)CO)O1`, in test [4], the Potency was 3.16 µM (active).

For `CN(CCc1ccccn1)c1ccc2c(c1)Cc1ccccc1-2`, the Potency in test [4] was 2.51 µM (active).

Consider `NC(N)=Nc1nc2ccc([N+](=O)[O-])cc2[nH]1`, for which the activity change, negative = inhibition in [4] was 107% [at 11.4 µM].

For the compound `Nc1ncnc2c1nc(Sc1ccc(Cl)cc1)n2[C@@H]1O[C@H]2COP(=O)(O)O[C@@H]2[C@H]1O`, the Potency result in test [3] was “inactive”.

`CN1CCN(c2ccncc2S(=O)(=O)N2CCN(C)CC2)CC1`: the activation in test [1] was 7.59%.

Consider `CCCC[C@]1(C2CCCC2)Cc2cc(OCC(=O)O)c(Cl)c(Cl)c2C1=O`, for which the Potency entry in test [3] is “inactive”.

With `N#CCCn1c(=O)c(CCc2ccccc2)nc2cnc(Oc3ccccc3)nc21`, the Potency in test [4] is 2.51 µM (active).

For the compound `CN1C[C@@H](O)[C@@H](O)[C@@H](O)[C@@H]1CO`, in [1], the activation is 11.9%.

For the compound `Cc1sc2ccccc2[n+]1CCC(=O)O`, the activation in test [1] is -2.73%.

Consider `O=[N+]([O-])c1ccc2c(c1)S(=O)c1ccccc1-2` (centres undefined), for which the activation in [1] is -10.8%.

In the case of `C[C@H](O)[C@H](O)[C@@H]1CNc2nc(N)[nH]c(=O)c2N1`, the Potency entry in [3] was “inactive”.

Turning to `O=C(Nc1ccccc1)N1CCC2(CC1)CCN(C(=O)c1ccco1)CC2`, the Potency result in test [4] was “inactive”.

Turning to `O=C(O)/C=C\[C@H](O)c1ccc(Cl)cc1`, the Potency result in [3] is “inactive”.

Regarding `O=C1O/C(=C\Br)CC[C@@H]1c1cccc2ccccc12`, the results for the Potency in test [4] and in test [2] were 3.98 µM (active) and 10 µM (active), respectively.

For `O=c1ccn([C@@H]2O[C@@H](COP(=O)(O)OP(=O)(O)O)[C@H](O)[C@@H]2O)c(=O)[nH]1`, in test [3], the Potency entry was “inactive”.

For `CC(C)(C)c1onc(OCP(=O)(O)O)c1C[C@@H](N)C(=O)O`, the Potency entry in test [3] was “inactive”.

Turning to `C[C@H]1C[C@@H]2[C@H]3CCC4=CC(=O)C=C[C@@]4(C)[C@@]3(Cl)[C@@H](O)C[C@]2(C)[C@]1(OC(=O)c1ccco1)C(=O)CCl`, the outcome in test [7] was inactive. For the same compound, the Potency in [8] (parasite line B) was 3.16 µM (active); with AS120, 3.55 µM (active); in the test on ATS95, 3.16 µM (active); in the test with CP203, 5.73 µM (active); in the test on CP238, 3.55 µM (active); with CP265 it was 3.55 µM (active). For the same compound, the Potency with DFO2036 was 4.47 µM (active); in the test with DIV30, 6.42 µM (active); in the test with P94_40 it was 3.55 µM (active); in the test with PAD it was 3.98 µM (active); in the test on PC26, 6.42 µM (active); with W2, 3.61 µM (active). For the same compound, the Potency entry in the test with CP252 is “inactive”.

Take `C=C/C(C)=C/[C@]1(C)SC(=O)C(C)=C1O`: in [3], the Potency result was “inactive”.

Regarding `[N-]=[N+]=Nc1ccc(C(=O)CSC[C@@H](NC(=O)CC[C@@H](N)C(=O)O)C(=O)NCC(=O)O)cc1`, the Potency result in test [3] is “inactive”.

With `N[C@@H]1C=CC=C(C(=O)O)C1`, in test [3], the Potency entry is “inactive”.

`CO/N=C(\C(=O)N[C@@H]1C(=O)N2C(C(=O)[O-])=C(C[N+]3(C)CCCC3)CS[C@@H]12)c1csc(N)n1`: the result in [7] was inactive. Besides, the activity, negative = inhibition in [8] (parasite line A) was 2.78%; in test [8] (parasite line B) it was 10.9%. In addition, the Potency entry in the test with AS120, in the test with ATS95, in the test on CP203, in the test on CP238, in the test with CP252 and in the test with CP265 was “inactive” each time. The Potency result with DFO2036, with DIV30, in the test with P94_40, with PAD, with PC26 and in the test with W2 was “inactive” in each case.

Regarding `CC(C)[C@H]1C(=O)C(C(N)=O)=C(O)[C@]2(O)C(=O)C3=C(O)c4c(O)ccc(N(C)C)c4C[C@H]3C[C@@H]12`, in test [2], the Potency is 2.51 µM (active).

`COc1cc([C@H](O)CO)ccc1O`: the Potency entry in test [3] was “inactive”.

For the compound `Nc1nc(Cl)nc2c1ncn2[C@@H]1O[C@@H](CO)[C@@H](O)[C@H]1O`, the compound was classed as inactive in test [5] and in [6].

Consider `Nc1ncnc2c1ncn2[C@@H]1O[C@@H](C(=O)NC2CC2)[C@H](O)[C@@H]1O`, for which the Potency result in test [3] is “inactive”.

For `CNC(=O)[C@@H]1O[C@@H](n2cnc3c(N)ncnc32)[C@@H](O)[C@H]1O`, the Potency entry in test [3] was “inactive”.

On to `C=CCN1CCc2c(cc(O)c(O)c2Cl)[C@H](c2ccccc2)C1`, for which, in test [4], the Potency result is “inactive”.

On to `C[C@@]12C(=O)OC(=O)[C@@]1(C)[C@H]1CC[C@@H]2O1`, for which the Potency in [2] is 3.16 µM (active).
